BAZ2B inh = qHTS Assay for Inhibitors of BAZ2B | hit rate 4.4% among 360,000 | Potency, µM (series often up to 114 µM), inactives show at the highest dose activity change, negative = inhibition, most hits filed as inhibitors | AlphaScreen BAZ2B-H3K14Ac peptide displacement; note: % is set by controls: 0 for no effect and ±100 for the full control effect; nearly all actives have a fitted effect of over 60% in size
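Compounds, titrated to a top concentration of 110 uM, were incubated 30 min at room temperature with preformed BAZ2B/acetyl-K14 H3 peptide complex (50 nM each). Proximity signal was measured by AlphaScreen after 20 min with beads.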
G9a block = qHTS Assay for Inhibitors of Histone Lysine Methyltransferase G9a. Histone-lysine N-methyltransferase EHMT2 (Homo sapiens), Q96KQ7. G9a H3K9 monomethylation, AlphaScreen, 2 h. Potency, µM (highest dose often 102 µM), inactives show top-dose activity, negative = inhibition, hits mostly inhibitors. hit rate 8.8% among 350,000; note: % is set by controls: 0 for no effect and ±100 for the full control effect; nearly all actives have a fitted effect of over 75% in size
Target sequence (Q96KQ7 913-1193 limits assumed): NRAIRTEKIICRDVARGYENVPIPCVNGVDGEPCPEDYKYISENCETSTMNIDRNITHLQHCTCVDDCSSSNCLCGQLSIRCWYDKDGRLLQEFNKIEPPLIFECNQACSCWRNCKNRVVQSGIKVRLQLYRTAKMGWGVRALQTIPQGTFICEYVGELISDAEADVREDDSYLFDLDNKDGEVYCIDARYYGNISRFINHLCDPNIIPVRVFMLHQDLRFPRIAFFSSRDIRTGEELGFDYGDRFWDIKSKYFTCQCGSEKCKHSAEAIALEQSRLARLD
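G9a (20 nM) was preincubated 15 min with compound, then reacted 2 h at room temperature with 500 nM biotin-H3K9 peptide and 20 µM SAM. Monomethyl-H3K9 detected by AlphaScreen using anti-H3K9me1 antibody.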
TDP1 block = qHTS Assay for Inhibitors of Tyrosyl-DNA Phosphodiesterase (TDP1). Tyrosyl-DNA phosphodiesterase 1 (Homo sapiens), Q9NUW8. recombinant TDP1, AlphaScreen DNA substrate cleavage. Potency, µM (series often up to 130 µM), inactives show at the top dose activity change, negative = inhibition, actives largely listed as inhibitors. hit rate 0.28% among 350,000; note: % is set by controls: 0 for no effect and ±100 for the full control effect; nearly all actives have a fitted effect of over 40% in size
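Recombinant human Tdp1 (E. coli-expressed, 1 nM final) preincubated with compounds 15 min at room temperature, then 5'-biotin/3'-phosphotyrosine-FITC DNA substrate (15 nM final) added for 5 min. AlphaScreen beads (10 ug/ml final) added 10 min; cleavage lowers signal.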
JMJD2A Tudor = qHTS Assay for Inhibitors of JMJD2A-Tudor Domain | Lysine-specific demethylase 4A (Homo sapiens), O75164 | AlphaScreen JMJD2A-Tudor / H3K4me3 peptide binding | Potency, µM (top dose mostly 114 µM), inactives show at the highest dose activity change, negative = inhibition, most hits filed as inhibitors | hit rate 4.4% among 390,000 | AID 504339, 2011; note: % is set by controls: 0 for no effect and ±100 for the full control effect; nearly all actives have a fitted effect of over 50% in size
HP1b binding inh = HTS for Inhibitors of HP1-beta Chromodomain Interactions with Methylated Histone Tails; Chromobox protein homolog 1 (Homo sapiens), P83916; AlphaScreen HP1-beta / biotin-H3K9me3 peptide binding; Potency, µM (titrated, usually from 114 µM), inactives show at the top dose activity change, negative = inhibition, hits mostly inhibitors; hit rate 0.56% among 390,000; note: nearly all actives have a fitted effect of over 70% in size
Target sequence (P83916 whole entry, looked up): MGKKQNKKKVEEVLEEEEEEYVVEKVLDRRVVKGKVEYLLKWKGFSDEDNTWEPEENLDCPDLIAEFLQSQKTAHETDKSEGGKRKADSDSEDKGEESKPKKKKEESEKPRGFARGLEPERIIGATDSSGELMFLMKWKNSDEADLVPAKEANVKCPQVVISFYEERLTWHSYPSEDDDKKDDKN
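Compound inhibition of the preformed complex between 50 nM HP1-beta and 50 nM biotinylated H3K9me3 peptide was read by AlphaScreen. Buffer was PBS pH 7.4 with 0.01% Tween-20. Incubations ran 30 min at room temperature, with 10 ug/mL donor/acceptor beads.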
Sfp inh = qHTS Assay for Inhibitors of Bacillus subtilis Sfp phosphopantetheinyl transferase (PPTase); 4'-phosphopantetheinyl transferase ffp (Bacillus subtilis), Q9F4F7; Biochemical Sfp PPTase activity, qHTS; Potency, µM, for inactives: largest response in the series, negative = inhibition, actives largely listed as inhibitors; hit rate 3.5% among 310,000; AID 1490, 2009;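 note: the enzyme is Sfp with the accession as filed and its product quenches rhodamine fluorescence; 0% = enzyme reaction without inhibitor and -100% = no enzyme wells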
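Compounds were incubated with enzyme (final 15 nM) for 15 min at room temperature before substrate addition started the reaction. Fluorescence at 525 nm excitation, 598 nm emission was recorded immediately and after 30 minutes.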
* hit, by the source's call; ? = inconclusive; . = no result given; ! = a repeat was not active; [ ] = dose if it differs, or a comment. Compounds with a hit are over-represented: about 12% of the library has one in this group of screens. Calls come from the whole dose curve; as a rule, active = well fitted curve in the direction sought with a large enough effect; inconclusive = small, poorly fitted or top-dose-only effect, or another doubt; inactive = no such curve, though single readings can be large; an effect the other way counts as inactive or inconclusive. Potency is the fitted concentration of half-maximal effect.

SMILES	BAZ2B inh	G9a block	TDP1 block	JMJD2A Tudor	HP1b binding inh	Sfp inh
COc1ccc2sc(C)[n+](C)c2c1	3%	?	0%	-2%	73%	45µM*
COc1cccc(C(=O)N2CCN(C(=O)c3cccc4ccccc34)CC2)c1OC	.	-12%[59 µM]	4%	6%	16%	15%
Cc1cc2c(s1)c1c(C)nn(Cc3ccc(F)cc3)c(=O)c1n2C	1%	-1%[12.7 µM]	.	.	.	.
COCCOC(=O)C1=C(C)NC(=O)NC1c1ccc(-c2ccc(F)cc2)o1 (configuration not stated)	-32%	50µM*	6%	-35%	-11%	-16%
Nc1c(Cl)ncnc1N/N=C/c1cccnc1	-23%	40µM*	9%	?	10%	50µM*
C#CCOCCOCCOCCNc1nc(N2CCN(C(=O)[C@H](Cc3ccc(O)cc3)n3cc([C@@H](N)C(C)CC)nn3)CC2)nc(N2CCN(C(=O)[C@H](CCCCN)n3cc([C@@H](N)CC(C)C)nn3)CC2)n1 (some centres not stated)	79µM*	-131%[59 µM]	0%	.	.	13%
COc1cccc(Cn2c(=O)c(-c3cccc(F)c3)nc3cncnc32)c1	.	2%[12.7 µM]	.	.	.	?
CCn1cc(C(=O)NCCCOC(C)C)c(=O)c2cc(S(=O)(=O)N(C)C3CCCCC3)ccc21	.	3%[59 µM]	2%	-14%	63%	.
CCN(CC)CCNC(=O)c1[nH]c2ccc(OCc3ccccc3)cc2c1C	?	50µM*	7%	?	?	?
O=C(CN1C(=O)COc2ccccc21)NCCCN1CCN(Cc2ccccc2)CC1	-2%	9%[12.7 µM]	2%	-21%	16%	9%
COc1ccc(Cl)cc1N1C(=O)CN(Cc2cc(OC)c(OC)c(OC)c2)C1=S	-27%	35µM*	.	?	?	50µM*
N/C(=N\OC(=O)/C=C/c1ccccc1)c1ccccn1	-15%	-17%	8%	-10%	25%	-3%
CCOc1ccc(-c2nc(S(=O)(=O)c3ccccc3)c(NCc3cccnc3)o2)cc1	?	45µM*	.	?	5%	-7%
CCN(CC)C(=O)C(=O)c1cccn1-c1cccc(OC)c1C#N	-2%	5%	.	-12%	22%	15%
COc1ccccc1C(CCNCc1ccccc1)c1ccc(OC(C)C)cc1 (configuration not stated)	-8%	-2%[2.33 µM]	.	-23%	12%	-14%
COc1ccc(/C=C2\SC(=S)N(CC3CCCO3)C2=O)cc1 (configuration not stated)	8.9µM*	.	9%	?	?	-4%
Cc1ccc(CNC(=O)C2=CCN(S(=O)(=O)c3ccc(C)cc3)CC2)cc1	3%	32µM*	1%	.	.	-14%
Cc1cc([N+](=O)[O-])cc([N+](=O)[O-])c1NCC(C)C	13µM*	16µM*	8%	45µM*	40µM*	-4%
COc1ccc(CCCCCCOCc2ccccc2)cc1	468%	-4%[0.501 µM]	20µM*	134%	219%	.
Cc1c(C(=O)N2CCOCC2)sc(NC(=O)Cc2ccccc2)c1C#N	-13%	22%	-2%	-11%	8%	24%
C#CCOCCOCCOCCNc1nc(N2CCN(C(=O)[C@H](CCCCN)n3cc([C@@H](N)CO)nn3)CC2)nc(N2CCN(C(=O)[C@H](Cc3ccc(O)cc3)n3cc([C@@H](N)CC(C)C)nn3)CC2)n1	32µM*	?	0%	56µM*	26%	6%
COc1ccccc1OCC(=O)Nc1ccccn1	4%	20µM*	1%	-7%	31%	1%
O=C1NC(=O)/C(=C/c2ccc(-c3ccc(F)cc3O)o2)S1	.	21µM*	.	.	.	.
C1CC1Cc1noc(CN2CCN(C3C4CC5CC(C4)CC3C5)CC2)n1 (configuration not stated)	3%	-1%	5%	11%	31%	5%
O=C(CSc1ccsc1[N+](=O)[O-])N1CCCCCC1	.	45µM*	-2%	-13%	4%	-9%
SMILES	BAZ2B inh	G9a block	TDP1 block	JMJD2A Tudor	HP1b binding inh	Sfp inh
O=C(NC1CCCCC1)C(c1ccc(O)cc1)N(C(=O)c1cnccn1)c1cccc(F)c1 (configuration not stated)	-9%	10%	1%	-16%	22%	13%
C[C@@H](C(=O)NCc1c(F)cccc1Cl)N1C(=O)N2CCc3c([nH]c4ccccc34)[C@@]2(C)C1=O	?	.	.	?	1%	-4%
NCCc1cnc[nH]1	?	8.4µM*!	8%	-21%	32%	?
O=C(CN1C(=O)C(=O)N(Cc2ccco2)C1=O)c1c[nH]c2ccccc12	-12%	50µM*	6%	-21%	18%	?
C=CCN1C(=O)/C(=C/c2ccsc2)SC1=S	-15%	-45%	3%	-22%	14%	-3%
C/C(=N\OCC(=O)Nc1nc2ccccc2s1)c1ccccc1	-6%	-12%[59 µM]	-3%	-3%	40%	12%
C/C(=N\Nc1nc(C(C)(C)C)cs1)c1ccccc1	?	71µM*	10%	?	2%	-16%
CNc1ncnc(Sc2nc(N)nc3nc[nH]c23)c1[N+](=O)[O-]	.	.	.	32µM*	28%	.
O=C(COC(=O)c1cc[n+]([O-])cc1)Nc1cccc(F)c1	.	.	0%	-21%	53%	.
CCn1c2c(c(=O)n3ncc(C(=O)Nc4cccc(Cl)c4C)c13)CN(Cc1ccc(OC)cc1)CC2	-9%	14µM*	7%	?	14%[57 µM]	.
O=S(=O)(c1ccc(S(=O)(=O)N2CCN(Cc3ccccc3)CC2)cc1)N1CCOCC1	3%	-28%	-2%	.	.	19%
CCC(CC)N1CCN(C(=O)c2cccc(Cl)c2)CC1	56µM*	7.9µM*	.	20µM*	?	-16%
Cc1cc(S(=O)(=O)Nc2cc3c(cc2NCc2ccccc2)n(C)c(=O)n3C)ccc1F	?	14µM*	0%[12.3 µM]	-23%	4%	.
COc1ccc(-c2cc(C(F)F)nc(-n3nc(C)cc3C)n2)cc1	-1%	2%[12.7 µM]	1%	2%	48%	50µM*
CCCCn1c(N)c(N(CC(C)C)C(=O)c2ccco2)c(=O)[nH]c1=O	9%	50µM*	-7%	4%	27%	.
O=C(N1CCOCC1)N(CCN1CCOCC1)Cc1cccc2ccccc12	9%	-2%[12.7 µM]	4%	-2%[11.4 µM]	50%	1%

Source: PubChem
